Out of some 290,000 compounds screened, about 2,000 (0.69%) were called active. The sample as a whole holds a higher share of actives than the screen did. Unmarked numbers belong to inactive results. No stated cut-off is given here; in the data, active means activity change below about -30%; inactive means the rest, inconclusive results apart.
On the % scale 0 is the no-effect control and ±100 the full control effect.

The assay is described as follows: qHTS Assay for Inhibitors of Fructose-1,6-bisphosphate Aldolase from Giardia Lamblia: Coupling assay counterscreen. Particulars: coupling enzyme system counterscreen, AmpLite Red fluorescence; at 58.2 µM (top of the series). Summed up: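 Coupling enzymes only (glyceraldehyde-3-phosphate) + compound, at 57.5 uM final, 10 min RT; add substrate/coupling/AmpLite Red mix, 20 min RT; fluorescence ex 525/em 598 nm. Actives flag coupling-system interference.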
(qHTS replaces the single test concentration by a dilution series.)
As for `Cc1ccc(S(=O)(=O)c2c(N)n(C)c3nc4ccccc4nc23)cc1`, the activity change, negative = inhibition is -4.65%. Next, `Cn1cc(-c2nc3cnc(N4CCNCC4)nc3n(CCc3ccccc3)c2=O)c2ccccc21`: -0.191%; `CN1C(=O)c2cccc3c(N)ccc(c23)C1=O`: 0.398%; `COc1ccc(C2/C=C\CN(Cc3ccco3)C(C)C(=O)N2Cc2ccc(F)cc2)cc1` (stereo unspecified): -1.36%. The result for `Cc1ccc(C2C3=C(Nc4[nH]n(-c5ccccc5)c(=O)c42)c2ccccc2C3=O)cc1` (stereo unspecified) reads -44% (active); that for `Cn1cccc1/C=N/NC(=O)CNc1cccc2ccccc12`, -1.22%. Next, `CCCCn1c(SCC(=O)N2CCOCC2)nc2c1c(=O)n(C)c(=O)n2C`: -0.5%; `CCN1CCN(c2sc(S(C)(=O)=O)nc2S(=O)(=O)c2ccc(Cl)cc2)CC1`: 1.03%. Consider `CCOc1ccc(C(c2c(C)[nH][nH]c2=O)c2c(C)[nH][nH]c2=O)cc1OCC`, for which the activity change, negative = inhibition was -13.2%. The result for `O=C1Nc2ccc([N+](=O)[O-])cc2C1=Nc1cccc(CO)c1` reads -33% (active). For `C=C(C)CNC(=S)N/N=C/c1ccccc1OCC(=O)O`, the activity change, negative = inhibition is 7.3%. The result for `COCCNC(=O)CN(Cc1ccco1)C(=O)CCC(=O)Nc1nccs1` reads 0.963%; that for `Cc1cc2c(c(=O)n1Cc1ccccc1)C1O[C@](CCCCN3C(=O)c4ccccc4C3=O)(Cc3ccccc31)O2`, -1.41%; that for `C=C1/C(=C\C=C2\CCCC3(C)C2CCC3C(C)/C=C/C(O)C2CC2)CC(O)CC1O` (stereo unspecified), -0.462%. Next, `Cn1c(CCN2CCCC2)nc2cc(NS(=O)(=O)c3ccccc3)ccc21`: -1.06%. Next, `O=C(CCCn1c(SCC(=O)c2ccccc2)nc2ccccc2c1=O)NCC1CCCO1` (stereo unspecified): -0.079%; `O=c1[nH]c2ccccc2n2c(-c3ccccc3)nnc12`: -62.8% (active). In the case of `O=C(CSc1cccc[n+]1[O-])c1ccc(-c2ccccc2)cc1`, the activity change, negative = inhibition was -0.455%.

`CCN1C(=S)N[C@@H](c2cccc(C(F)(F)F)c2)C(C(=O)OC)=C1C`: the activity change, negative = inhibition is 2.17%. The result for `O=c1c(O)c(Br)ccc2c(Br)c(O)c(O)c(O)c12` reads -45.3% (active). Consider `O=[N+]([O-])c1ccc(Sc2n[nH]c(-c3ccco3)n2)nc1`, for which the activity change, negative = inhibition was 3.58%.

With `Cc1cccc(/C=N/NC(=O)CNc2cccc3ccccc23)n1`, the activity change, negative = inhibition was -46.7% (active). On to `Cc1ccc(CSCCNC(=O)CN(c2ccc(F)cc2)S(C)(=O)=O)cc1`, for which the activity change, negative = inhibition is -1.38%.

`COc1ccc(CCNC(=O)CSCc2ccc(Br)cc2)cc1OC`: the activity change, negative = inhibition is -0.53%. Next, `COc1ccc(-c2ccc(OC)c(C3C4C=CCC(C)C4C(=O)N3Cc3ccccc3)c2)cc1C` (stereo unspecified): -0.316%; `COc1ccc(C2Nc3ccccc3C(=O)N2Cc2ccccc2)cc1Cn1nnc2ccccc21` (stereo unspecified): -34.4% (active); `Cc1ccc(C(=O)NC2CCN(C(=O)Nc3ccc(F)cc3)CC2)cc1`: -0.456%. Next, `Cc1cc2c(cc1S(=O)(=O)NCc1ccc(Cl)cc1)OCC(=O)N2`: 1.64%; `CC1(C)Cc2ccccc2-c2[nH]c(=S)[nH]c(=O)c21`: 2.14%. Next, `Cc1ccc(NC(=O)CN2C(=O)NC(C)(c3ccc(Cl)cc3)C2=O)c(Br)c1` (stereo unspecified): 8.8e-05%; `COCCNC(=O)Nc1ccc2nc(-c3ccco3)c(-c3ccco3)nc2c1`: -35% (active); `O=C(Nc1ccccc1N1CCOCC1)c1ccc(OCc2cscn2)cc1`: -3.06%. For the compound `C=CCn1cc(Cl)cc(C(=O)Nc2ccccc2)c1=O`, the activity change, negative = inhibition is 0.816%. For `CC(C(=O)NCCc1ccc(S(N)(=O)=O)cc1)N1C(=O)CC(C)(C)Sc2ccccc21` (stereo unspecified), the activity change, negative = inhibition is 5.69%. Next, `COc1ccc(-c2c3c(=O)n(C)c(=O)n(C)c3cn2-c2cccc(OC)c2)cc1`: 3.67%; `COc1cc(OC)c2c(c1C(CCN1CCCCC1)c1ccc(N(C)C)cc1)OC(=O)CC2c1ccc(N(C)C)cc1` (stereo unspecified): 0.0898%.

In the case of `Cc1nc(Nc2ccccc2F)c2nnn(Cc3ccccc3Cl)c2n1`, the activity change, negative = inhibition was 1.81%. As to `Cc1noc(C)c1C(=O)N1CCOCC1`, the activity change, negative = inhibition is 0.778%.

Consider `NC(=O)C1CCN(C(=O)CC2C(=O)NCCN2Cc2cccc(Oc3ccccc3)c2)CC1` (stereo unspecified), for which the activity change, negative = inhibition was -8.79%. The result for `CC(=O)N(C1=C(Cl)C(=O)c2ccccc2C1=O)c1ccc(C(=O)O)cc1` reads -85.1% (active); that for `CC1(c2ccc3ccccc3c2)NC(=O)N(CC(N)=O)C1=O` (stereo unspecified), -1.62%; that for `CN(C)c1ccc(NC(=O)CSc2n[nH]c(-c3ccco3)n2)cc1`, 0.0598%. The result for `Cc1cc(C)cc(NC(=O)NCc2ccccn2)c1` reads -0.5%; that for `CNC(=S)NNC(=O)c1oc2nc(-c3ccccc3)cc(-c3ccco3)c2c1N`, -33.1% (active). Next, `O=C(Nc1nnc(-c2ccccc2F)s1)c1ccccc1F`: -1.59%.

For `Nc1nc2c(nc(Cl)n2C2OC(CO)C(O)C2O)c(=O)[nH]1` (stereo unspecified), the activity change, negative = inhibition is 1.07%.

For `Cc1nn(C)cc1/C=C1\CCC/C(=C\c2cn(C)nc2C)C1=O`, the activity change, negative = inhibition is -3.28%. The result for `Cc1cccc2c3c(ccc12)C1=C(C(=O)C3=O)C(C)CO1` (stereo unspecified) reads -60.2% (active). For `C=CC(C1=CC(=O)C=CC1=O)c1ccc(O)cc1` (stereo unspecified), the activity change, negative = inhibition was -27%.

On to `CCOC(=O)c1cc2c(ccn2C)n1CC(=O)N1CCC(C)CC1`, for which the activity change, negative = inhibition was -41.2% (active).

As for `CCOC(=O)c1ccccc1NC(=O)COC(=O)CCC(=O)N1CCOCC1`, the activity change, negative = inhibition is 1.14%. The result for `COc1cc2c(C(=O)N3CCN(C)CC3)c(CSc3ccccc3)n(C)c2cc1Br` reads 1.25%; that for `CCOC(=O)c1cc2occc2n1CC(=O)N1CCN(C(=O)c2ccco2)CC1`, 2.42%. The result for `COc1ccc(NC(=O)C2CCC(CNC(=O)[C@@H]3Cc4ccccc4CN3)CC2)cc1` (stereo partly specified) reads 0.0857%; that for `CCC(C)NC(=O)c1c(N)n(/N=C/c2cccs2)c2nc3ccccc3nc12` (stereo unspecified), 5.17%; that for `CN(C)/C=C1/Nc2ccccc2C1=O`, -30.5% (active). Next, `Cc1cc(CNC(=O)C2CCC(=O)N(CCc3ccc(Cl)cc3)C2)no1` (stereo unspecified): 2.61%. Take `COc1cccc(C(=O)Nc2nnc(S(=O)(=O)N3CCCCC3)s2)c1`: the activity change, negative = inhibition was -31.6% (active).

As to `Oc1ccc2ccccc2c1N=Nc1nccs1`, the activity change, negative = inhibition was -6.8%. Next, `CCOc1ccc2[nH]c(=O)c(C(c3nnnn3CCOC)N3CCOCC3)cc2c1` (stereo unspecified): -2.27%. Next, `COC(=O)C(C(=O)OC)[C@@H](NC=O)c1ccccc1`: 1.57%; `Nc1ccc2nc3c(=O)[nH]c(=S)[nH]c3nc2c1`: -35.7% (active); `CCOCCCNC(=O)c1cn(CC(C)C)c(=O)c2c1c1ccccc1n2C`: 1.3%. The result for `COc1ccc(CC(=O)N/N=C/c2cc([N+](=O)[O-])cc(Br)c2O)cc1` reads 8.72%; that for `Cc1c(Cl)cccc1NC(=O)NCc1ccc(C)n1C`, 0.306%; that for `COc1ccc(-c2ccc(C3C4C=CCCC4(C)C(=O)N3Cc3ccccc3)c(F)c2)cc1OC` (stereo unspecified), 2.19%.

Source of the values: PubChem BioAssay AID2472 (National Center for Advancing Translational Sciences (NCATS), 2010).
